# Assay results published in PubChem BioAssay (EPA / NIEHS).
# Calls of active or inactive are those of the source. The calls were made as follows: active = hit-call score of the fitted dose curve at least 0.9, where 1 is the maximum; inactive = score below 0.9.
# How the values were obtained:
# [1] = read-out: Tumor necrosis factor receptor superfamily member 6 (Homo sapiens) (UniProt P25445); assay: LTEA_HepaRG_FAS: Life Technologies and Expression Analysis (LTEA) Assay for Fas cell surface death receptor (FAS) using HepaRG (AID 2283447); conditions: mRNA level, 48 h; actives raise or lower the signal
# Outline: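 FAS transcript level was measured by TaqMan qRT-PCR against three housekeeping genes after 48 h chemical exposure. Cells were HepaRG, 0.5% DMSO vehicle, with a top concentration of 100 uM and half-log dilutions over eight points, in duplicate.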
# [2] = read-out: Cyclin D2 (CCND2), CCND2 (gene 894); assay: LTEA_HepaRG_CCND2: Life Technologies and Expression Analysis (LTEA) Assay for Cyclin D2 (CCND2) using HepaRG (AID 2283449); conditions: mRNA level, 48 h; actives raise or lower the signal
# Outline: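 Read-out is CCND2 mRNA level measured by qRT-PCR in human HepaRG liver cells and normalised to three housekeeping genes. Chemicals were applied for 48 h at up to 100 uM, with gain or loss fitted relative to 0.5% DMSO.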
# [3] = read-out: Cyclin Dependent Kinase Inhibitor 1A (CDKN1A), CDKN1A (gene 1026); assay: LTEA_HepaRG_CDKN1A: Life Technologies and Expression Analysis (LTEA) Assay for Cyclin Dependent Kinase Inhibitor 1A (CDKN1A) using HepaRG (AID 2283450); conditions: mRNA level, 48 h; actives raise or lower the signal
# Outline: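 Differentiated human HepaRG cells, pre-cultured 48 h, were exposed in duplicate for 48 h in serum-free induction medium to eight half-log concentrations up to 100 uM (0.5% DMSO). CDKN1A mRNA was measured by qRT-PCR, normalized to ACTB/GAPDH/POLR2A, bidirectionally fitted versus DMSO.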
# [4] = read-out: Cyclin D1 (CCND1), CCND1 (gene 595); assay: LTEA_HepaRG_CCND1: Life Technologies and Expression Analysis (LTEA) Assay for Cyclin D1 (CCND1) using HepaRG (AID 2283451); conditions: mRNA level, 48 h; actives raise or lower the signal;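 as to AC50: TaqMan qRT-PCR transcript level normalised to ACTB GAPDH and POLR2A housekeeping genes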
# Outline: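 Differentiated human HepaRG cells in serum-free induction medium were exposed 48 h to eight half-log concentrations up to 100 uM in 0.5% DMSO; mRNA quantified by TaqMan qRT-PCR, normalized to ACTB, GAPDH, POLR2A, fitted bidirectionally versus DMSO.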
# [5] = read-out: catalase (CAT), CAT (gene 847); assay: LTEA_HepaRG_CAT: Life Technologies and Expression Analysis (LTEA) Assay for catalase (CAT) using HepaRG (AID 2283452); conditions: mRNA level, 48 h; actives raise or lower the signal;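 as to AC50: TaqMan qRT-PCR signal normalized to ACTB GAPDH and POLR2A housekeeping genes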
# Outline: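 Expression of CAT was quantified by TaqMan qRT-PCR with ACTB/GAPDH/POLR2A normalization after 48 h chemical exposure of HepaRG. Eight-point half-log series, top 100 uM, in 0.5% DMSO; gain or loss fitted against vehicle.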
# [6] = read-out: flavin-containing dimethylaniline monooxygenases 3 (FMO3), FMO3 (gene 2328); assay: LTEA_HepaRG_FMO3: Life Technologies and Expression Analysis (LTEA) Assay for flavin-containing dimethylaniline monooxygenases 3 (FMO3) using HepaRG (AID 2283453); conditions: mRNA level, 48 h; actives raise or lower the signal;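 as to AC50: FMO3 transcript by TaqMan qRT-PCR normalized to ACTB GAPDH and POLR2A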
# Outline: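 HepaRG, 48 h exposure, 8-pt half-log series from 100 uM, 0.5% DMSO vehicle, duplicates; FMO3 transcript by Fluidigm TaqMan qRT-PCR, housekeeping-normalized; gain/loss fit vs DMSO.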
# [7] = read-out: Cytochrome P450 (CYP1A1), CYP1A1 (gene 1543); assay: LTEA_HepaRG_CYP1A1: Life Technologies and Expression Analysis (LTEA) Assay for Cytochrome P450 (CYP1A1) using HepaRG (AID 2283454); conditions: mRNA level, 48 h; actives raise or lower the signal
# Outline: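 Differentiated HepaRG cells in serum-free induction medium were exposed in duplicate for 48 h to eight half-log concentrations up to 100 uM in 0.5% DMSO. CYP1A1 mRNA was quantified by TaqMan qRT-PCR, normalized to ACTB, GAPDH and POLR2A.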
# [8] = read-out: CFLAR gene, CFLAR (gene 8837); assay: LTEA_HepaRG_CFLAR: Life Technologies and Expression Analysis (LTEA) Assay for CFLAR gene using HepaRG (AID 2283455); conditions: mRNA level, 48 h; actives raise or lower the signal
# Outline: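 HepaRG, 48 h exposure, 8-pt conc-response (100 uM top, half-log), 0.5% DMSO vehicle, duplicates. CFLAR expression by qRT-PCR; ACTB/GAPDH/POLR2A normalization; gain or loss fit vs DMSO baseline.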
# [9] = read-out: Forkhead box O1 (FOXO1), FOXO1 (gene 2308); assay: LTEA_HepaRG_FOXO1: Life Technologies and Expression Analysis (LTEA) Assay for Forkhead box O1 (FOXO1) using HepaRG (AID 2283456); conditions: mRNA level, 48 h; actives raise or lower the signal
# Outline: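 Readout is FOXO1 transcript level by multiplexed qRT-PCR against three housekeeping genes, curve-fitted in both directions relative to 0.5% DMSO vehicle. Human HepaRG cultures received chemicals for 48 h, up to 100 uM in half-log steps.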
# [10] = CEETOX_H295R_11DCORT: CeeTox H295R High-throughput Steroidogenesis Assay for 11-Deoxycortisol (11DCORT) (AID 2283432); conditions: actives raise or lower the signal;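 as to AC50: 11-deoxycortisol secreted into the medium measured by LC-MS/MS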
# Outline: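 H295R cells; 10 uM forskolin prestim 48 h; compound in 0.1% DMSO 48 h; media extracted with MTBE; 11-deoxycortisol by LC-MS/MS, 7-point standard curve; gain/loss vs DMSO baseline; viability by MTT in same wells.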
# [11] = CEETOX_H295R_OHPREG: CeeTox H295R High-throughput Steroidogenesis Assay for OH-Pregnenolone (OHPREG) (AID 2283434); conditions: actives raise or lower the signal
# Outline: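 Hormone levels in spent medium were measured by tandem mass spectrometry following liquid-liquid extraction. Cells (H295R) had been forskolin-stimulated (10 uM, 48 h) before a 48 h chemical exposure at 0.1% DMSO, with activity fitted in both directions against DMSO.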
# [12] = CEETOX_H295R_OHPROG: CeeTox H295R High-throughput Steroidogenesis Assay for OH-Progesterone (OHPROG) (AID 2283435); conditions: actives raise or lower the signal;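 as to AC50: 17alpha-hydroxyprogesterone secreted into medium measured by HPLC-MS/MS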
# Outline: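 Secreted 17alpha-hydroxyprogesterone is read by tandem MS from media of forskolin-primed H295R cells dosed with chemical for 48 h. Activity is fitted in both directions against DMSO baseline; cytotoxic concentrations are re-tested diluted.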
# [13] = CEETOX_H295R_CORTIC: CeeTox H295R High-throughput Steroidogenesis Assay for Corticosterone (CORTIC) (AID 2283437); conditions: actives raise or lower the signal;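 also: corticosterone secreted into medium quantified by mass spectrometry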
# Outline: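 Corticosterone secreted into medium is measured by reverse-phase HPLC with tandem MS following liquid-liquid extraction. Cells are forskolin-stimulated (10 uM, 48 h) before 48 h test exposure; activity fitted in both directions against DMSO.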
# [14] = CEETOX_H295R_CORTISOL: CeeTox H295R High-throughput Steroidogenesis Assay for Cortisol (AID 2283438); conditions: actives raise or lower the signal;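 also: cortisol secreted into medium quantified by LC-MS/MS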
# Outline: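 Human adrenocortical H295R cells (passage ≤10) received test chemicals for 48 h after forskolin priming. Secreted cortisol was measured by LC-MS/MS.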
# [15] = CEETOX_H295R_PROG: CeeTox H295R High-throughput Steroidogenesis Assay for Progesterone (PROG) (AID 2283442); conditions: actives raise or lower the signal;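 as to AC50: human H295R adrenal cells primed with 10 µM forskolin before dosing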
# Outline: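 H295R human adrenal cells were prestimulated with 10 uM forskolin for 48 h, then exposed to test chemical (0.1% DMSO final) for 48 h. Medium progesterone was MTBE-extracted and quantified by HPLC-MS/MS, with bidirectional fitting against DMSO.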
# [16] = read-out: Fatty acid synthase (Homo sapiens) (UniProt P49327); assay: LTEA_HepaRG_FASN: Life Technologies and Expression Analysis (LTEA) Assay for Fatty Acid Synthase (FASN) using HepaRG (AID 2283448); conditions: mRNA level, 48 h; actives raise or lower the signal
# Outline: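 Transcript-level assay: HepaRG liver cells are treated for 48 h across an eight-point range topping at 100 uM, and FASN mRNA, normalized to three housekeeping genes, is compared with DMSO controls in both directions.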
# [17] = CEETOX_H295R_ESTRADIOL: CeeTox H295R High-throughput Steroidogenesis Assay for Estradiol (AID 2283440); conditions: actives raise or lower the signal;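 also: estradiol secreted into medium quantified by LC-MS/MS after dansyl derivatisation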
# Outline: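 H295R adrenocortical cells were prestimulated with 10 uM forskolin for 48 h, then exposed to test chemical in 0.1% DMSO for 48 h. Medium estradiol was extracted with MTBE, dansyl-derivatized and quantified by HPLC-MS/MS; bidirectional fit versus DMSO.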
# [18] = CEETOX_H295R_ESTRONE: CeeTox H295R High-throughput Steroidogenesis Assay for Estrone (AID 2283441); conditions: actives raise or lower the signal;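 also: estrone secreted into medium measured by LC-MS/MS after dansyl derivatization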
# Outline: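 H295R cells; 48 h forskolin (10 uM) prestimulation; 48 h compound exposure, 0.1% DMSO final. Medium estrone: MTBE extraction, dansyl derivatization, HPLC-MS/MS. Bidirectional fit vs DMSO.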
# Chain of Fatty acid synthase (Homo sapiens) (P49327 whole entry, looked up): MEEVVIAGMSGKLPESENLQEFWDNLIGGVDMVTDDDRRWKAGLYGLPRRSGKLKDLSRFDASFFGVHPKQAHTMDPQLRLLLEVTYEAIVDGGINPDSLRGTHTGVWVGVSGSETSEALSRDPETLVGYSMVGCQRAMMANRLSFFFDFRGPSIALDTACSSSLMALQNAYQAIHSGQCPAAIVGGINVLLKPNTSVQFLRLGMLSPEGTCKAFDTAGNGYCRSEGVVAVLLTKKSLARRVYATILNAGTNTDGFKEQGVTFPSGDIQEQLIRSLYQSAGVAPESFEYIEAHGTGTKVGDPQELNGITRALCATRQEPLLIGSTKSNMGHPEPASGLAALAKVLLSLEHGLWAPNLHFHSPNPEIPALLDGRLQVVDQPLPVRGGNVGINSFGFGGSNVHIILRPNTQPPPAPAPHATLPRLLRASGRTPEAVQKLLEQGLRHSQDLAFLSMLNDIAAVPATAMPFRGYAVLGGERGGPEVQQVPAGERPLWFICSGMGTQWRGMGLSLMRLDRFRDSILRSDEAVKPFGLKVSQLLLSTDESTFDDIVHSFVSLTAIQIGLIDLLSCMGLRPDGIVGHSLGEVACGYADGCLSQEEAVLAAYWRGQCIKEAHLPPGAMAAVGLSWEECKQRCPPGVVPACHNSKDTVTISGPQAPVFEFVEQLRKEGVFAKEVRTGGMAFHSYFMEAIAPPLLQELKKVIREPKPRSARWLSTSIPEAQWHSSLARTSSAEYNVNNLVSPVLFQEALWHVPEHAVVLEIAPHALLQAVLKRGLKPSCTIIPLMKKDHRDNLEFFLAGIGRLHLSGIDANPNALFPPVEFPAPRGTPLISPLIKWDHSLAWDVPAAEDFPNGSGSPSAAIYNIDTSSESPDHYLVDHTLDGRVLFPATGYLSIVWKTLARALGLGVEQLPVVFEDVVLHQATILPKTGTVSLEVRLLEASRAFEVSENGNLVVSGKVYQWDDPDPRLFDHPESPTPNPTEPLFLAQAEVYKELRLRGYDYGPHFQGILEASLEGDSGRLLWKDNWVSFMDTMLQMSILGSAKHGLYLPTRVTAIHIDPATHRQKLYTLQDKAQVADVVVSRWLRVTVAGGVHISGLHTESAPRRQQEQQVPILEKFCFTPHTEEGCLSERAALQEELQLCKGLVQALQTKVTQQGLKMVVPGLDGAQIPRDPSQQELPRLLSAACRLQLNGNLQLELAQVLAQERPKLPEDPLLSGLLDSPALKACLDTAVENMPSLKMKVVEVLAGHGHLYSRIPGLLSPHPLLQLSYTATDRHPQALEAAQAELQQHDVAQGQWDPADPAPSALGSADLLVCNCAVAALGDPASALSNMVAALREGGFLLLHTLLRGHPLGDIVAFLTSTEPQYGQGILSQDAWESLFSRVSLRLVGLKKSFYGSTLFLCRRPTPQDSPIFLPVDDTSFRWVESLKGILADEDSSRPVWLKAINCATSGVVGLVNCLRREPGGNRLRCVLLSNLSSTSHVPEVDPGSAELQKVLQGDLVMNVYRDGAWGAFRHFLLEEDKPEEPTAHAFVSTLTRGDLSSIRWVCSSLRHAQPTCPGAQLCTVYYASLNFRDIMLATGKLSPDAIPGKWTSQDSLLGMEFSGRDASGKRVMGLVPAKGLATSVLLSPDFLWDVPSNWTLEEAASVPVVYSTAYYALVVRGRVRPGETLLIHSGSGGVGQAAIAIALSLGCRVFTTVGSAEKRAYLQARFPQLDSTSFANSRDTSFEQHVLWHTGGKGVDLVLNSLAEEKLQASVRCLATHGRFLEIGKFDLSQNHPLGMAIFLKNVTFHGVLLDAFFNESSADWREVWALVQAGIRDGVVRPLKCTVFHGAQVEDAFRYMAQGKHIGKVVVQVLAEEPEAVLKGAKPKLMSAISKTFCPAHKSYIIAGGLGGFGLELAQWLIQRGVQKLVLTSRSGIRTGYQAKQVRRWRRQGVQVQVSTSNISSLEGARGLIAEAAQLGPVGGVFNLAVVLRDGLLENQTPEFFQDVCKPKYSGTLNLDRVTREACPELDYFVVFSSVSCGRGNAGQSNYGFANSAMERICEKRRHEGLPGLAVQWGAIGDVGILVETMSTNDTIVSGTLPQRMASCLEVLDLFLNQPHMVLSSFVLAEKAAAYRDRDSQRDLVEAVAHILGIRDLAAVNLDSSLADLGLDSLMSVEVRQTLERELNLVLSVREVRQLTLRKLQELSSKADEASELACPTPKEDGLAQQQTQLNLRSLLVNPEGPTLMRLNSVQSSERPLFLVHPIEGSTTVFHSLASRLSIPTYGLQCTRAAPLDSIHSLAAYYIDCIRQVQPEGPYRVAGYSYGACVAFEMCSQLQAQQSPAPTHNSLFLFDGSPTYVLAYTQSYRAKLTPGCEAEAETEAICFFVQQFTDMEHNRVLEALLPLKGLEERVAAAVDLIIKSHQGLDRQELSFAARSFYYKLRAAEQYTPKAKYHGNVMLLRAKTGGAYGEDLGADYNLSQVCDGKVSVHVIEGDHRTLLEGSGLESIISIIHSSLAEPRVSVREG
smiles,measurement,setting,value
CCCCOCCO,outcome,[1],inactive
same,outcome,[2],inactive
same,outcome,[3],inactive
same,outcome,[4],inactive
same,outcome,[5],inactive
same,outcome,[6],inactive
same,AC50,[7],50 µM (active)
same,outcome,[8],inactive
same,outcome,[9],inactive
COC(=O)CCCCC(=O)OC,outcome,[10],inactive
same,outcome,[11],inactive
same,outcome,[12],inactive
same,outcome,[13],inactive
same,outcome,[14],inactive
same,outcome,[15],inactive
same,outcome,[16],inactive
same,outcome,[3],inactive
same,outcome,[4],inactive
same,outcome,[5],inactive
same,outcome,[6],inactive
same,outcome,[7],inactive
same,outcome,[8],inactive
same,outcome,[9],inactive
C#C[C@]1(O)CC[C@H]2[C@@H]3CCC4=CC(=O)CC[C@@H]4[C@H]3CC[C@@]21C,outcome,[13],inactive
same,outcome,[2],inactive
same,outcome,[4],inactive
same,outcome,[6],inactive
same,outcome,[7],inactive
same,outcome,[8],inactive
same,outcome,[9],inactive
NC(=O)N1C(=O)C(C(=O)c2cc(Cl)cs2)c2cc(F)c(Cl)cc21 (stereo not given),outcome,[1],inactive
same,outcome,[16],inactive
same,AC50,[2],28.7 µM (active)
same,outcome,[3],inactive
same,AC50,[4],13.1 µM (active)
same,AC50,[5],25.1 µM (active)
same,AC50,[6],20 µM (active)
same,AC50,[7],3.31 µM (active)
same,outcome,[8],inactive
same,AC50,[9],12.6 µM (active)
CCCOC(=O)c1ccc(O)cc1,AC50,[10],35.4 µM (active)
same,AC50,[11],24.4 µM (active)
same,AC50,[12],7.73 µM (active)
same,outcome,[13],inactive
same,AC50,[14],79.4 µM (active)
same,outcome,[17],inactive
same,outcome,[18],inactive
same,AC50,[15],5.71 µM (active)
same,outcome,[1],inactive
same,outcome,[2],inactive
same,outcome,[3],inactive
same,outcome,[4],inactive
same,outcome,[5],inactive
same,outcome,[6],inactive
same,outcome,[7],inactive
same,outcome,[8],inactive
same,outcome,[9],inactive
CN1CCC[C@H]1c1cccnc1,outcome,[11],inactive
same,outcome,[12],inactive
same,outcome,[17],inactive
same,outcome,[18],inactive
same,outcome,[15],inactive
same,outcome,[2],inactive
same,outcome,[3],inactive
same,outcome,[4],inactive
same,outcome,[5],inactive
same,outcome,[6],inactive
same,AC50,[7],70.6 µM (active)
same,outcome,[8],inactive
same,outcome,[9],inactive
